Measurements taken from PubChem BioAssay AID1159580 (chemical genetic matrix, 2015).
Where “and” joins values, the source holds several entries; their conditions need not be identical. Equal entries are not always repeated. About 2,000 (36%) of roughly 5,500 compounds were called active. Roughly 18% stayed inconclusive and do not appear here. No stated cut-off is given here; in the data, active means normalized growth mostly below about 0.91 (no sharp cut-off); inconclusive means no clear call, values can overlap the other calls; inactive means mostly above about 0.92. The list shows a part of the results.

Experiment: chemical genetic growth profiling, strain panel (AID 1159580);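 further: tested at 20 µM; growth read once vehicle control cultures reached saturation at 30 °C; 1 = growth at the plate median or of vehicle wells; lower values mean less growth of the strain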
Details: growth OD

Measured: normalized growth

CN(C)CCC=C1c2ccccc2C=Cc2ccccc21
active: S. cerevisiae deletion strains, locus YLR039C, strain RIC1, active compounds read low 1.35 [resistant] | S. cerevisiae deletion strains, locus YLR262C, strain YPT6, active compounds read low 1.53 [resistant] | S. cerevisiae deletion strains, locus YLR418C, strain cdc73, active compounds read low 0.811 | S. cerevisiae deletion strains, locus YNL209W, strain ssb2, active compounds read low 0.925
inactive: S. cerevisiae deletion strains, locus YKL009W, strain mrt4, active compounds read low 0.959 | S. cerevisiae deletion strains, locus YKL068W, active compounds read low 0.982 | S. cerevisiae deletion strains, locus YKL085W, strain MDH1 (second series), active compounds read low 0.975 | S. cerevisiae deletion strains, locus YKL085W, strain MDH1, active compounds read low 0.975 | S. cerevisiae deletion strains, locus YKL160W, strain elf1, active compounds read low 0.958 | S. cerevisiae deletion strains, locus YKL190W, strain CNB1, active compounds read low 0.977 | S. cerevisiae deletion strains, locus YKR001C, strain vps1, active compounds read low 1.01 | S. cerevisiae deletion strains, locus YKR026C, strain gcn3, active compounds read low 0.998 | S. cerevisiae deletion strains, locus YKR091W, strain srl3, active compounds read low 0.971 | S. cerevisiae deletion strains, locus YLL001W, strain dnm1, active compounds read low 1.01 | S. cerevisiae deletion strains, locus YLL026W, active compounds read low 0.985 | S. cerevisiae deletion strains, locus YLL041C, strain sdh2, active compounds read low 0.984 | S. cerevisiae deletion strains, locus YLR027C, strain aat2, active compounds read low 0.98 | S. cerevisiae deletion strains, locus YLR058C, strain SHM2, active compounds read low 0.99 | S. cerevisiae deletion strains, locus YLR102C, strain apc9, active compounds read low 0.985 | S. cerevisiae deletion strains, locus YLR113W, strain HOG1, active compounds read low 1.04 | S. cerevisiae deletion strains, locus YLR221C, strain rsa3, active compounds read low 1 | S. cerevisiae deletion strains, locus YLR258W, strain gsy2, active compounds read low 0.989 | S. cerevisiae deletion strains, locus YLR262C, strain YPT6 (second series), active compounds read low 1.02 | S. cerevisiae deletion strains, locus YLR268W, strain sec22, active compounds read low 0.99 | S. cerevisiae deletion strains, locus YLR320W, strain mms22, active compounds read low 1.01 | S. cerevisiae deletion strains, locus YLR330W, strain CHS5, active compounds read low 0.987 | S. cerevisiae deletion strains, locus YLR342W, strain FKS1 (second series), active compounds read low 0.903 | S. cerevisiae deletion strains, locus YLR342W, strain FKS1, active compounds read low 0.979 | S. cerevisiae deletion strains, locus YLR357W, strain rsc2, active compounds read low 1.01 | S. cerevisiae deletion strains, locus YLR370C, strain arc18, active compounds read low 0.988 | S. cerevisiae deletion strains, locus YLR371W, strain rom2, active compounds read low 0.992 | S. cerevisiae deletion strains, locus YLR384C, strain iki3, active compounds read low 0.991 | S. cerevisiae deletion strains, locus YML016C, strain PPZ1, active compounds read low 0.996 | S. cerevisiae deletion strains, locus YML032C, strain rad52, active compounds read low 1.01 | S. cerevisiae deletion strains, locus YML120C, strain ndi1, active compounds read low 1 | S. cerevisiae deletion strains, locus YML124C, strain tub3, active compounds read low 0.997 | S. cerevisiae deletion strains, locus YMR058W, strain fet3, active compounds read low 0.968 | S. cerevisiae deletion strains, locus YMR078C, strain ctf18, active compounds read low 0.984 | S. cerevisiae deletion strains, locus YMR125W, strain sto1, active compounds read low 0.95 | S. cerevisiae deletion strains, locus YMR129W, active compounds read low 0.99 | S. cerevisiae deletion strains, locus YMR205C, strain PFK2, active compounds read low 1 | S. cerevisiae deletion strains, locus YMR223W, strain ubp8, active compounds read low 0.951 | S. cerevisiae deletion strains, locus YMR231W, strain pep5, active compounds read low 0.989 | S. cerevisiae deletion strains, locus YMR263W, strain SAP30, active compounds read low 1 | S. cerevisiae deletion strains, locus YMR307W, strain GAS1, active compounds read low 1.01 and 0.999 | S. cerevisiae deletion strains, locus YNL067W, strain RPL9B, active compounds read low 0.994 | S. cerevisiae deletion strains, locus YNL071W, strain lat1, active compounds read low 0.99 | S. cerevisiae deletion strains, locus YNL153C, strain GIM3, active compounds read low 1.04 and 1 | S. cerevisiae deletion strains, locus YNL175C, strain NOP13, active compounds read low 1.06 | S. cerevisiae deletion strains, locus YNL183C, strain NPR1, active compounds read low 0.955 | S. cerevisiae deletion strains, locus YNL197C, strain WHI3, active compounds read low 1.02 | S. cerevisiae deletion strains, locus YNL224C, strain SQS1, active compounds read low 1.01 | S. cerevisiae deletion strains, locus YNL233W, strain BNI4, active compounds read low 1.02 | S. cerevisiae deletion strains, locus YNL248C, strain rpa49, active compounds read low 0.959 | S. cerevisiae deletion strains, locus YNL250W, strain rad50, active compounds read low 0.985 | S. cerevisiae deletion strains, locus YNL271C, strain bni1, active compounds read low 0.986 | S. cerevisiae deletion strains, locus YNL298W, strain CLA4, active compounds read low 0.988 | S. cerevisiae deletion strains, locus YNL307C, strain MCK1, active compounds read low 0.994 | S. cerevisiae deletion strains, locus YNL322C, strain KRE1 (second series), active compounds read low 0.992 | S. cerevisiae deletion strains, locus YNL322C, strain KRE1, active compounds read low 0.977 | S. cerevisiae deletion strains, locus YNR049C, strain mso1, active compounds read low 0.978 | S. cerevisiae deletion strains, locus YNR052C, strain pop2, active compounds read low 0.948 | S. cerevisiae deletion strains, locus YOL006C, strain TOP1, active compounds read low 0.852 | S. cerevisiae deletion strains, locus YOL012C, strain htz1 0.956 | S. cerevisiae deletion strains, locus YOL147C, strain pex11, active compounds read low 0.996 | S. cerevisiae deletion strains, locus YOR001W, strain rrp6, active compounds read low 0.965 | S. cerevisiae deletion strains, locus YOR061W, strain CKA2, active compounds read low 0.99 | S. cerevisiae deletion strains, locus YOR069W, strain VPS5, active compounds read low 0.983 | S. cerevisiae deletion strains, locus YOR070C, strain gyp1, active compounds read low 0.966 | S. cerevisiae deletion strains, locus YOR080W, strain dia2, active compounds read low 0.98 | S. cerevisiae deletion strains, locus YOR083W, strain WHI5 (second series), active compounds read low 1.08 | S. cerevisiae deletion strains, locus YOR083W, strain WHI5, active compounds read low 0.945 | S. cerevisiae deletion strains, locus YOR106W, strain vam3, active compounds read low 0.89 | S. cerevisiae deletion strains, locus YOR136W, strain idh2, active compounds read low 1.03 | S. cerevisiae deletion strains, locus YOR144C, strain elg1, active compounds read low 1 | S. cerevisiae deletion strains, locus YOR184W, strain ser1, active compounds read low 1.04 | S. cerevisiae deletion strains, locus YOR231W, strain MKK1, active compounds read low 1.02 | S. cerevisiae deletion strains, locus YOR265W, strain rbl2, active compounds read low 0.983 | S. cerevisiae deletion strains, locus YOR270C, strain vph1, active compounds read low 0.809 | S. cerevisiae deletion strains, locus YOR290C, strain snf2, active compounds read low 0.958 | S. cerevisiae deletion strains, locus YOR316C, strain cot1, active compounds read low 0.988 | S. cerevisiae deletion strains, locus YPL051W, strain arl3, active compounds read low 0.964 | S. cerevisiae deletion strains, locus YPL078C, strain atp4, active compounds read low 0.989 | S. cerevisiae deletion strains, locus YPL106C, strain sse1, active compounds read low 0.927 | S. cerevisiae deletion strains, locus YPL240C, strain hsp82, active compounds read low 0.985 | S. cerevisiae deletion strains, locus YPL241C, strain CIN2, active compounds read low 0.978 and 1 | S. cerevisiae deletion strains, locus YPL256C, strain CLN2, active compounds read low 1.01 | S. cerevisiae deletion strains, locus YPR119W, strain clb2, active compounds read low 0.998 | S. cerevisiae deletion strains, locus YPR141C, strain kar3, active compounds read low 0.987 | S. cerevisiae deletion strains, locus YPR163C, strain tif3, active compounds read low 0.988 | S. cerevisiae deletion strains, locus YPR167C, strain met16, active compounds read low 0.992 | S. cerevisiae deletion strains, strain wtn01, active compounds read low 0.981 | S. cerevisiae strains, strain wild type, active compounds read low 0.99
